# Source: PubChem BioAssay (NCATS)
# Results filed as inconclusive are left out. Calls of active or inactive are those of the source. Unless noted, calls follow the shape of the dose curve; as a rule, active = well fitted curve in the direction sought with a large enough effect; inconclusive = small, poorly fitted or top-dose-only effect, or another doubt; inactive = no such curve, though single readings can be large; an effect the other way counts as inactive or inconclusive.
# Legend:
# [1] = test system: Zika virus NS2B-NS3 protease (unlinked complex); assay: Primary screen GU Rhodamine qHTS for Zika virus inhibitors: Unlinked NS2B-NS3 protease assay (AID 1347159); also: % is scaled to controls: 0 for no effect and ±100 for the full control effect; nearly all actives have a fitted effect of over 60% in size
# How it was run: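 Unlinked NS2B/NS3, 25 nM; Rhod110 peptide, 1.5 microM; compounds, up to 114 microM. Reaction run 15 min at RT in 10 mM Tris-HCl pH 8.0, 0.01% Tween 20; kinetic fluorescence change fitted with a 4-parameter Hill model.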
# [2] = target: Cytochrome P450 2D6 (Homo sapiens) (UniProt P10635); assay: Cytochrome P450 family 2 subfamily D member 6 (CYP2D6) small molecule antagonists: luciferase biochemical (cell-free) qHTS assay (AID 1645840; active = well fitted curve in the direction sought with a large enough effect in the repeat runs; an effect the other way counts as inactive or inconclusive; also: nearly all actives have a fitted effect of over 55% in size; also: potency is read from the fitted curve at half-maximal effect; as to activity change, negative = inhibition: % is scaled to controls: 0 for no effect and ±100 for the full control effect)
# Cytochrome P450 2D6 (Homo sapiens), sequence (P10635 whole entry, looked up): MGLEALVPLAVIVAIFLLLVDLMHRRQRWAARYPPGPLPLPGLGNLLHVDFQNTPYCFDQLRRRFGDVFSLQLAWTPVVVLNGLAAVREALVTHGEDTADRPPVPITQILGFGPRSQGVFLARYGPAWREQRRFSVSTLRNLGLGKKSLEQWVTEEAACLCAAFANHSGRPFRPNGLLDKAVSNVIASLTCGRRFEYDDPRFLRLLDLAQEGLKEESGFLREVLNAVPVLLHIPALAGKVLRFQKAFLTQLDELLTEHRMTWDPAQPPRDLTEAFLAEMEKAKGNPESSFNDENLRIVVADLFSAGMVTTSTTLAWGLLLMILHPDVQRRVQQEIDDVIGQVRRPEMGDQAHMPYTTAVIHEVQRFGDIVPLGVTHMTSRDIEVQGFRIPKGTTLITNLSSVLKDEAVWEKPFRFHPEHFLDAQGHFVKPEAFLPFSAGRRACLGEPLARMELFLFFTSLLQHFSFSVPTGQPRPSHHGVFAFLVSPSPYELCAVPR
# How it was run: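 P450-Glo CYP2D6 system: proluciferin substrate converted by enzyme to luciferin, read by luminescence proportional to activity. Enzyme-substrate mix with compound 10 min at room temperature, then NADPH regeneration 1 h before detection reagent.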
# [3] = target: Cytochrome P450 2C9 (Homo sapiens) (UniProt P11712); assay: Cytochrome P450 family 2 subfamily C member 9 (CYP2C9) small molecule antagonists: luciferase biochemical (cell-free) qHTS assay (AID 1645842; active = well fitted curve in the direction sought with a large enough effect in the repeat runs; an effect the other way counts as inactive or inconclusive; also: nearly all actives have a fitted effect of over 55% in size; also: potency is read from the fitted curve at half-maximal effect; as to activity change, negative = inhibition: % is scaled to controls: 0 for no effect and ±100 for the full control effect)
# Cytochrome P450 2C9 (Homo sapiens), sequence (P11712 whole entry, looked up): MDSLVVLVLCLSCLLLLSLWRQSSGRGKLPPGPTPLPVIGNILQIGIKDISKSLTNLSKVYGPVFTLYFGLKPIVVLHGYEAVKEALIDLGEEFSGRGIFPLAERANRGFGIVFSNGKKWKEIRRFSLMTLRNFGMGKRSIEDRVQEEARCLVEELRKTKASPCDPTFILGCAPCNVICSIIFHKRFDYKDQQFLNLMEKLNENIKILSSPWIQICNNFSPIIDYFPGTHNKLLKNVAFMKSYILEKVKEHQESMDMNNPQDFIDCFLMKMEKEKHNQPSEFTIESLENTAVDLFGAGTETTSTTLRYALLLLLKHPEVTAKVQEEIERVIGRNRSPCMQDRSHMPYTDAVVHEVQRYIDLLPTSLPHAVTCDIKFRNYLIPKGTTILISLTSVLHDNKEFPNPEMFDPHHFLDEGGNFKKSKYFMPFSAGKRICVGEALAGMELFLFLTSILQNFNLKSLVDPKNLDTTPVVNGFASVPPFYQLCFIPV
# How it was run: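 P450-Glo CYP2C9 system: proluciferin substrate with enzyme in mix containing 0.4% BSA, 10 min at room temperature, then NADPH regeneration solution added and incubated 1 h at 37C. Detection reagent stopped reaction; luminescence read after 20 min as RLU.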
# [4] = test system: PA-1; assay: Primary qHTS to identify gynecologic anti-cancer compounds using libraries of approved drugs and bioactive compounds (AID 1345084); conditions: Gynecologic cancer cell panel viability, ATPlite luminescence, 48 h; series mostly up to 57.5 µM; also: nearly all actives have a fitted effect of over 55% in size; also: potency is read from the fitted curve at half-maximal effect
# How it was run: (§1)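 Cells, 1,000 per well, were allowed to settle for 16 h at 37 C before compound addition. Five concentrations were tested for 48 h, and viability was read by ATPlite luminescence after 15 min at room temperature.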
# [5] = Primary redox qHTS assay for identification of artifact compounds. (AID 1845223);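 also: 0% = DMSO and 100% = reference compound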
# How it was run: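 Redox-cycling detection via DTT (250 uM final) oxidation coupled to Amplex Red (25 uM)/HRP (250 mU/mL) in HBSS. 15 min preincubation plus 30 min after DTT, room temperature. Ex/Em 525/598 nm; 4-parameter Hill fit against DMSO and 10 uM DA3003.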
# [6] = target: Catechol O-methyltransferase (Homo sapiens) (UniProt P21964); assay: Confirmatory Screen for Target Class Profiling of Small Molecule Inhibitors of Methyltransferases (AID 1745852); conditions: MTase-Glo luminescence, SAH detection, recombinant enzyme; measured here: COMT max response; stronger effect = lower value; as to activity change, negative = inhibition: % is scaled to controls: 0 for no effect and ±100 for the full control effect
# Catechol O-methyltransferase (Homo sapiens), sequence (P21964 whole entry, looked up): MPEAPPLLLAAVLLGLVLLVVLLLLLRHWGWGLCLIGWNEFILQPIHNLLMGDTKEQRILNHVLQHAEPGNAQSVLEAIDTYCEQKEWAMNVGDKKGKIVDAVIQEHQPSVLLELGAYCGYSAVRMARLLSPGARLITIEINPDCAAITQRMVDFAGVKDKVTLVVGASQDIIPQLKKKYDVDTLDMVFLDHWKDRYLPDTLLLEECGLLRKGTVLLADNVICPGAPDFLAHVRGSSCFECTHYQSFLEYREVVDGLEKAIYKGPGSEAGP
# [7] = target: Guanidinoacetate N-methyltransferase (Homo sapiens) (UniProt Q14353); assay: as above; conditions: activity change, negative = inhibition: at 57.3 µM (top of the series) unless noted
# [8] = target: Nicotinamide N-methyltransferase (Homo sapiens) (UniProt P40261); assay: as above; conditions: MTase-Glo luminescence, SAH detection, recombinant enzyme; measured here: NNMT max response; stronger effect = lower value
# Nicotinamide N-methyltransferase (Homo sapiens), sequence (P40261 whole entry, looked up): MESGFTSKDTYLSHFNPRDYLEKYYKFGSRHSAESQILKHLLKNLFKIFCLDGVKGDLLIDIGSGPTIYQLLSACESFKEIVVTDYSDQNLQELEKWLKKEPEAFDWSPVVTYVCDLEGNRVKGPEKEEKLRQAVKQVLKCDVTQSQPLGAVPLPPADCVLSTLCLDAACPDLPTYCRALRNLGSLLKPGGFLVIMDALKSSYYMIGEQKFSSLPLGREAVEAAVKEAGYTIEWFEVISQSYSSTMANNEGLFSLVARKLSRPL
# [9] = target: Phenylethanolamine N-methyltransferase (Homo sapiens) (UniProt P11086); assay: as above; conditions: MTase-Glo luminescence, SAH detection, recombinant enzyme; measured here: PNMT max response; stronger effect = lower value
# Phenylethanolamine N-methyltransferase (Homo sapiens), sequence (P11086 whole entry, looked up): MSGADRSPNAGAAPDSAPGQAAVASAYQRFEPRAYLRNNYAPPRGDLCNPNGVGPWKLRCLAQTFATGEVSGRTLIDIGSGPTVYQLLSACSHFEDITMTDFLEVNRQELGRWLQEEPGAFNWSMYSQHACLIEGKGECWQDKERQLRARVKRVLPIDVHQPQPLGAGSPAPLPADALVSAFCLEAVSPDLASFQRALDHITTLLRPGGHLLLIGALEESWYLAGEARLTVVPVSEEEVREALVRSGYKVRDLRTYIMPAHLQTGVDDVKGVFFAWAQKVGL
# [10] = test system: CAOV3; assay: Primary qHTS to identify gynecologic anti-cancer compounds using libraries of approved drugs and bioactive compounds (AID 1345084); conditions: Gynecologic cancer cell panel viability, ATPlite luminescence, 48 h; series mostly up to 57.5 µM; also: nearly all actives have a fitted effect of over 55% in size; also: potency is read from the fitted curve at half-maximal effect
# How it was run: as §1
# [11] = test system: SKOV3; assay: as above; conditions: Gynecologic cancer cell panel viability, ATPlite luminescence, 48 h; series mostly up to 57.5 µM
# How it was run: as §1
# [12] = P-glycoprotein substrates identified in KB-3-1 adenocarcinoma cell line, qHTS therapeutic library screen (AID 1346986); also: nearly all actives have a fitted effect of over 60% in size;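 also: potency is read from the fitted curve at half-maximal effect; potency is for cytotoxicity meaning loss of cell viability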
# How it was run: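 Viability by CellTiter-Glo after 72 h compound exposure at 37 degree C, 5% CO2. Cytotoxic call: curve class -1.1 to -2.4, maximum response >50%, AC50 < 10 uM, compared across KB-3-1 and P-gp-overexpressing KB-8-5-11.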
# [13] = target: Luciferin 4-monooxygenase (Photinus pyralis) (UniProt P08659); assay: Biochemical firefly luciferase enzyme assay for NPC (AID 624030);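 also: purified P. pyralis luciferase at 10 nM with luciferin and ATP substrate; 0% = DMSO and -100% = full luciferase inhibition by PTC124 control; nearly all actives have a fitted effect of over 70% in size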
# Luciferin 4-monooxygenase (Photinus pyralis), sequence (P08659 whole entry, looked up): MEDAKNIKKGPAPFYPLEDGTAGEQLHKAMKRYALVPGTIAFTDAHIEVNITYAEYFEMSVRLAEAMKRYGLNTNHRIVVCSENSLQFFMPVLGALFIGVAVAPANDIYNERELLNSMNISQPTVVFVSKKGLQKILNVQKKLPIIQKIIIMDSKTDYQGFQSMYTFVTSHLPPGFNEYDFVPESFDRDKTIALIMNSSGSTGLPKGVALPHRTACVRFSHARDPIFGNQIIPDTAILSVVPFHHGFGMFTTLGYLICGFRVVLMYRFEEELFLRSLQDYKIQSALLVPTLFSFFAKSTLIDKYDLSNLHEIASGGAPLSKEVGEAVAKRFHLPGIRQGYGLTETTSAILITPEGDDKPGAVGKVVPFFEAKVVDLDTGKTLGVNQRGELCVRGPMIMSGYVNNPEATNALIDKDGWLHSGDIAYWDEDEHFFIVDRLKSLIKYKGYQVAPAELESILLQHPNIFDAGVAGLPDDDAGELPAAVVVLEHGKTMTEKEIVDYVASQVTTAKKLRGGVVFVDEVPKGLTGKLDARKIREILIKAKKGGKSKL
# How it was run: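 Purified P. pyralis luciferase at 10 nM in 50 mM Tris Acetate (final), luminescence read within 5 minutes of enzyme addition to compounds. Activity normalised to PTC124 versus DMSO; concentration-response curves classed by r2, magnitude and activity.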
# [14] = qHTS Assay for Identifying Gametocytocidal Compounds (AID 743244);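 also: % is scaled to controls: 0 for no effect and ±100 for the full control effect; actives lower the fluorescent signal which means gametocytes are killed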; conditions: P. falciparum 3D7 stage III-V gametocytes, alamarBlue, 72 h; max response: stronger effect = lower value
# How it was run: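 P. falciparum 3D7 stage III–V gametocytes (20,000 cells/well) were exposed to compounds for 72 h at 37 °C, 5% CO2. AlamarBlue was then added for 24 h; decreased resorufin fluorescence (Ex 525/Em 598 nm) indicated loss of viability.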
# [15] = Drug repurposing screens with cells derived from glioblastoma tumor samples (AID 1345199); conditions: GBM patient neurospheres viability, ATP luminescence, 48 h; also: nearly all actives have a fitted effect of over 40% in size; also: potency is read from the fitted curve at half-maximal effect
# How it was run: (§2)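 Primary testing used CD133+ neurospheres from four GBM patients, seven concentrations, 48 h exposure and ATP-based viability; confirmation added three slower-growing patient lines.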
# [16] = test system: astro; assay: as above; conditions: viability, ATP luminescence, 48 h; series mostly up to 45.9 µM
# How it was run: as §2
# [17] = test system: Zika virus NS2B-NS3 protease; assay: Primary screen GU AMC qHTS for Zika virus inhibitors (AID 1347154);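 also: 0% = no-inhibitor control and -100% = no-enzyme control; nearly all actives have a fitted effect of over 70% in size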
# How it was run: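 Unlinked Zika NS2B hydrophilic domain–NS3 protease complex at 25 nM in 10 mM Tris-HCl pH 8.0, 0.01% Tween 20, with an AMC peptide substrate. Fluorescence change (340/450 nm) over 15 min at room temperature, normalized to controls, fitted to 4-parameter Hill.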
# [18] = Primary qHTS for small molecule stabilizers of the endoplasmic reticulum resident proteome: Secreted ER Calcium Modulated Protein (SERCaMP) assay (AID 1508630); also: % is scaled to controls: 0 for no effect and ±100 for the full control effect
# How it was run: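 The SH-SY5Y reporter protocol was run at 3 concentrations up to 38.3 uM (primary) or 11 concentrations (follow-up): 16 h compound, 100 nM thapsigargin for 4 h, then extracellular luciferase luminescence.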
smiles,measurement,setting,value
NC(=Nc1ccc(CCNCc2cccc(Cl)c2)cc1)c1cccs1,Potency,[1],inactive
same,Potency,[2],0.477 µM (active)
same,Potency,[3],12 µM (active)
same,Potency,[4],inactive
O=C(/C=C/n1cnc(-c2cc(C(F)(F)F)cc(C(F)(F)F)c2)n1)NNc1cnccn1,Potency,[5],inactive
same,Potency,[4],10 µM (active)
CN(C)CCCCCCNC(=O)c1cccc(-c2cc(O)c3ncccc3c2)c1,activity,[6],-95.5%
same,"activity change, negative = inhibition",[7],6.43%
same,activity,[8],-1.3%
same,activity,[9],4.93%
same,Potency,[10],inactive
same,Potency,[11],inactive
C[C@@H]1CCNC(=O)c2cc3ccc(C(=O)Nc4nc5ccccc5n4CCCN(C)C)cc3n21,Potency,[3],inactive
same,Potency,[5],inactive
same,Potency,[4],inactive
COc1ccccc1-c1cc(Nc2cccc(CS(N)(=O)=O)c2)ncn1,Potency,[12],11.6 µM (active)
same,Potency,[2],inactive
same,Potency,[3],9.52 µM (active)
same,Potency,[5],inactive
same,Potency,[4],22.4 µM (active)
C=C1C(=O)O[C@H]2[C@H]1[C@@H](OC(=O)/C(C)=C\C)C[C@]1(C)O[C@@H]1[C@H]1O[C@H]1C(=C)[C@H]2O,Potency,[1],inactive
same,Potency,[4],12.6 µM (active)
N#Cc1ccc2c(c1)CCN(CCC1CCC(NC(=O)c3ccnc4ccccc34)CC1)C2 (configuration not stated),Potency,[10],inactive
same,Potency,[4],inactive
same,Potency,[11],22.4 µM (active)
c1ccc(Cn2c(-c3ccc(OCC(C4CCNCC4)n4c(-c5ccccc5)nc5ccccc54)cc3)nc3ccccc32)cc1 (configuration not stated),activity,[6],-14.2%
same,"activity change, negative = inhibition",[7],-5.98%
same,activity,[8],-61.3%
same,activity,[9],-1.77%
same,Potency,[5],inactive
same,Potency,[4],inactive
OC(CNCCc1c[nH]c2ccccc12)Cn1c2ccccc2c2ccccc21 (configuration not stated),Potency,[2],0.268 µM (active)
same,Potency,[3],0.952 µM (active)
same,Potency,[4],inactive
CC(C)COc1ccc(CNC(=O)N(Cc2ccc(F)cc2)C2CCN(C)CC2)cc1,Potency,[1],inactive
same,Potency,[2],5.35 µM (active)
same,Potency,[5],inactive
O=C(O)c1ccc(O)c2ncc(N3CCCN(CCc4cccc5ccccc45)CC3)cc12,activity,[6],15.8%
same,"activity change, negative = inhibition",[7],8.48%
same,activity,[8],-19.7%
same,activity,[9],-64.3%
COc1ccc(-c2cc(C(O)C3CCCCN3)c3ccccc3n2)cc1 (configuration not stated),Potency,[3],10.7 µM (active)
same,Potency,[5],inactive
same,Potency,[11],28.2 µM (active)
Cc1ccc2c(Nc3ccc(Cl)cc3)nccc2c1Nc1ncccc1-c1ncnc2nc[nH]c12,Potency,[1],inactive
same,Potency,[2],12 µM (active)
same,Potency,[3],12 µM (active)
same,Potency,[5],inactive
same,Potency,[11],15.8 µM (active)
COc1cc(N2CCN(C)CC2)ccc1Nc1nccc(-c2cn(C)c3cnccc23)n1,Potency,[1],inactive
same,Potency,[2],inactive
same,Potency,[3],inactive
same,Potency,[5],inactive
same,Potency,[11],12.6 µM (active)
FC(F)(F)c1ccc(CNc2ccc(Cc3c[nH]c4ncccc34)cn2)cc1,Potency,[2],0.19 µM (active)
same,Potency,[3],1.2 µM (active)
same,Potency,[5],inactive
same,Potency,[10],inactive
CN(CC(=O)N1CCOCC1)Cc1c(Cl)cccc1NC(=O)c1ccccc1,Potency,[13],inactive
same,max response,[14],-0.892% (inactive)
same,"activity, negative = cell killing","[15]; at 45.9 µM (top of the series), tumour line B",-3.67% (inactive)
same,"activity, negative = cell killing","[15]; at 45.9 µM (top of the series), tumour line D",-22.4% (inactive)
same,"activity, negative = cell killing","[15]; at 46.1 µM (top of the series), tumour line C",-9.11% (inactive)
same,Potency,[15]; tumour line A,35.5 µM (active)
same,Potency,[16],inactive
N#Cc1cccc(C#N)c1-c1nc2c3ccccc3c3cc(Cl)ccc3c2[nH]1,Potency,[1],inactive
same,Potency,[10],inactive
same,Potency,[4],inactive
COc1ccc(NC(=O)N2CCc3c2ccc2ccccc32)cc1N1CCN(C)CC1,Potency,[1],inactive
same,Potency,[2],19 µM (active)
CC[C@]1(O)C[C@H]2CN(CCC3C(=Nc4ccccc43)[C@@](C(=O)OC)(c3cc4c(cc3OC)N(C)[C@H]3[C@@](O)(C(N)=O)[C@H](O)[C@]5(CC)C=CCN6CC[C@]43[C@@H]65)C2)C1 (some centres not stated),Potency,[4],0.1 µM (active)
CCOC(=O)c1cnn(-c2ccc(NC(=O)C(Cl)=C(Cl)Cl)cc2)c1C(F)(F)F,Potency,[2],15.1 µM (active)
same,Potency,[3],6.74 µM (active)
CCN1CCC[C@@H]1CNC(=O)c1ccc2c(c1)NC(=O)/C(=C/c1ccccc1F)S2,Potency,[1],inactive
same,Potency,[3],12 µM (active)
same,activity,[6],-24.5%
same,"activity change, negative = inhibition",[7],-8.4%
same,activity,[8],-32%
same,activity,[9],-20.2%
same,Potency,[5],inactive
CC1(C)CC[C@]2(C(=O)OC3OC(CO)C(O)C(O)C3O)CC[C@]3(C)C(=CCC4[C@@]5(C)CC[C@H](OC6OC(C(=O)O)C(O)C(O)C6O)C(CO)(CO)C5CC[C@]43C)[C@@H]2C1 (some centres not stated),Potency,[1],inactive
same,redox activity (% of DA3003),[5],7.5% [at 11.5 µM] (inactive)
same,Potency,[4],3.16 µM (active)
O=C(Nc1ncc(SCCN2CCCC2)s1)C1(c2ccc(S(=O)(=O)C3CC3)cc2)CC1C1CCCCC1 (configuration not stated),Potency,[2],21.3 µM (active)
same,Potency,[3],19 µM (active)
same,Potency,[5],inactive
Cc1[nH]c(/C=C2\C(=O)Nc3ccc(F)cc32)c(C)c1C(=O)NC[C@H](O)CN1CCOCC1,Potency,[12],14.6 µM (active)
same,Potency,[1],inactive
same,Potency,[2],inactive
same,Potency,[3],inactive
same,Potency,[5],inactive
C=C(C)C(=O)O[C@H]1[C@H]2C(=C)C(=O)O[C@@H]2C[C@@H](C)[C@@H]2O[C@@H]2C(=O)[C@](C)(O)[C@@H]1OC(C)=O,Potency,[1],inactive
same,Potency,[5],inactive
same,Potency,[11],2.51 µM (active)
COc1ccc(C(=O)Nc2sc3c(c2C(N)=O)CCCC3)cc1OC,Potency,[12],inactive
same,Potency,[17],inactive
same,Potency,[18],inactive
